These results are taken from PubChem BioAssay (NCI).

Values joined by “and” are separate entries in the source; they are usually repeats but may differ in a detail not shown here. Equal values may be shown once. The panel holds about 83,000 compounds, 20% with a hit somewhere; the sample as a whole holds those more often.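 Treatment: one concentration, 48 hours, 96-well format. Scoring: percent growth, with anything below 10 considered active.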 Values without a mark were called inactive. Active and inactive are the calls of the source.

The test system of this test is HL-60(TB) leukemia. The test can be described thus: NCI-60 one-dose screen, 48 h (100 = growth as untreated, 0 = no growth, -100 = all killed). Particulars: 10 µM unless noted.
As for `Cc1nc2sc(C(=O)Nc3ccccc3)c(N)c2cc1C(=O)c1ccccc1`, the growth is 21.8%.
The figure for `Fc1cnccc1C1CC(c2ccc(N3CCNCC3)cc2)=NN1` (stereo not given) is 77.3%; for `c1cncc(CNc2ccccc2-c2nnc(Nc3ccc4c(c3)OCCO4)o2)c1` it is 8.71% (active); for `COc1ccc2[nH]cc(/C=C3\C(=O)Nc4ccccc43)c2c1` it is -31.7% (active).
With `CC(C)(C)NCCC(O)c1cc2c(Cl)cc(Cl)cc2c2cc(C(F)(F)F)ccc12` (stereo not given) the figure was -60.9% (active); with `N#C/C(=C\c1ccc2ccccc2c1)c1cc2ccccc2[nH]1`, 10.5%; with `O=C(Cc1ccccn1)C(F)(F)C(F)(F)C(F)(F)F`, 105%.
With `O=C(CSc1nc2sc3c(c2c(=O)n1Cc1ccccc1)CCCC3)N1CCN(c2ccccc2)CC1` the figure was 90.3%; with `CCC(C)C1(C2CCCC2)NC(=O)NC1=O` (stereo not given), 63.4% and 98.2%; with `Clc1ccc2nc(Cl)c3ccccc3c2c1`, 92.3%.
As to `Nc1c(C(=O)Nc2cccc(Cl)c2Cl)sc2nc3c(cc12)C(=O)CCC3`, the growth was 96.6%.
The figure for `Cc1cc(C(C)(C)C)ccc1S` is 111%; for `CCOC(=O)C(N)Cc1cc(I)c(O)c(I)c1` (stereo not given) it is 99.9% and 132%.
Regarding `NS(=O)(=O)c1ccc(-n2ncc(NC(=O)Nc3ccc(S(=O)(=O)Nc4nccs4)cc3)c2-c2ccccc2)cc1`, the growth was 92.5%.
Turning to `COc1cc(C(=O)C[n+]2ccccc2)ccc1OC(C)=O`, the growth was 101%.
For `O=C(NCCc1nccs1)c1cnc2c(S)cccc2c1`, the growth was 16.6%.
Regarding `CCOC(=O)c1c(C)[nH]c(C)c1C=O`, the growth is 71.4%.
The figure for `CCN(CC)c1nc(SCc2ccccc2Cl)ncc1C` is 89.7%.
Regarding `CCN1CCN(Cc2ccc(NC(=O)c3cccc(C#Cc4cccc5[nH]nc(N)c45)c3)cc2C(F)(F)F)CC1`, the growth was -54.1% (active).
The figure for `CC(=O)N[C@H](C(=O)N[C@@H](CCCNC(=N)N)C(=O)N[C@@H](CCCCN)C(=O)N[C@@H](CCCNC(=N)N)C(=O)N[C@]1(C)CCC/C=C\CCC[C@@](C)(C(=O)N[C@@H](CC(C)C)C(=O)N[C@@H](CC(C)C)C(=O)N[C@@H](CCC(N)=O)C(=O)N[C@@H](CCC(=O)O)C(=O)N[C@@H](CCCNC(=N)N)C(=O)N[C@@H](CCC(=O)O)C(=O)N[C@@H](CC(C)C)C(=O)N[C@H](C(=O)N[C@@H](CCC(=O)O)C(N)=O)C(C)C)NC(=O)[C@H](CCCNC(=N)N)NC(=O)[C@H](CC(C)C)NC1=O)C(C)C` is 104%.
With `C[C@]12C[C@H]1CC[C@]1(C)[C@@H]2CC[C@@]23C[C@H](CC[C@H]21)[C@@](O)(CO)C3` the figure was 103%; with `O=C(CCc1nnc2sc(COc3ccccc3)nn12)c1nc2ncccc2[nH]1`, 117%; with `CCOC(=O)c1cc2c(=O)oc3ccccc3c2oc1=O`, 106%.
The figure for `CCOC(=O)C(=Cc1ccc(Br)cc1)C(=O)OCC` is -41.8% (active); for `C=C1C(=O)O[C@H]2[C@H]1CC/C(COC(=O)NCCc1ccc(OC)cc1)=C\CC[C@@]1(C)O[C@@H]21` it is -22% (active).
For the compound `OCC1OC(n2cnc3c(=S)nc[nH]c32)C(O)C1O` (stereo not given), the growth was 120% and 50.9%.
With `COc1cc(/C=C\c2cc(/C=C\c3ccc(O)c(OC)c3)n(C(=O)CNc3ccccc3OC)n2)ccc1O` the figure was 25.5%; with `Cc1sc2nc3[nH]/c(=C\c4ccc(Cl)cc4)c(=O)n3c(=O)c2c1C`, 92.8%.
For `C=C1CCC2C3(C)COC(c4ccc(N(C)C)cc4)OC3CCC2(C)C1C/C=C1/C(=O)OCC1O` (stereo not given), the growth is 15.3%.
The figure for `COc1ccccc1/C=C1\Oc2cc(OCCCN3CCCC3)ccc2C1=O` is 78.7%; for `CCOc1ccccc1/C=N/N1CCCCCC1` it is 99.1%.
With `Cc1ccc(C=C2C(Cl)=C(Cl)C(Cl)=C2Cl)cc1` the figure was 7.68% (active); with `O=C(/C=C/c1ccc[nH]1)c1ccc(-n2ccc(C(F)(F)F)n2)cc1`, -18.4% (active); with `O=[N+]([O-])c1ccc2c(c1)Cc1cc(F)ccc1-2`, 114%.
The figure for `CN(CC(=O)Nc1nc2ccccc2[nH]1)S(=O)(=O)c1ccc(Cl)cc1` is 90%.
`O=C(Nc1ccc(Oc2ccc(NC(=O)Nc3ccc([N+](=O)[O-])cc3)cc2)cc1)Nc1ccc([N+](=O)[O-])cc1`: the growth is -32.6% (active).
With `ON=C1CCCCCCCC1` the figure was 61.9% and 105%; with `O=C(/C=C\c1ccc(Cl)c(Cl)c1)c1ccccc1`, 59.3% and 99.9%; with `COc1cc2c(O)n(CCCn3ccnc3)c3c4cnc5cccc(c(=O)c3c2cc1OC)c54`, 6.68% (active).
In the case of `COc1ccc(-c2csc(NC(=O)CN3CCN(c4cc5c(cc4F)c(=O)c(C(=O)O)cn5C4CC4)CC3)n2)cc1`, the growth is -25% (active).
